# Assay results reported in PubChem BioAssay AID1851 (National Center for Advancing Translational Sciences (NCATS), 2009).
# Values joined by “and” are separate entries in the source; they are usually repeats but may differ in a detail not shown here. Identical values can stand only once. About 5,800 (36%) of roughly 16,000 compounds were called active. Another 23% or so got no clear call; they are omitted. Calls follow the shape of the dose curve; as a rule, active = well fitted curve in the direction sought with a large enough effect; inconclusive = small, poorly fitted or top-dose-only effect, or effect the other way; inactive = no such curve, though single readings can be large or run the other way. This is one part of the list. Some compounds were tested as several samples or in several runs, with calls that do not always agree.
# Biological target: Cytochrome P450 2C19 (Homo sapiens) (UniProt P33261)
# Sequence (P33261 whole entry, looked up): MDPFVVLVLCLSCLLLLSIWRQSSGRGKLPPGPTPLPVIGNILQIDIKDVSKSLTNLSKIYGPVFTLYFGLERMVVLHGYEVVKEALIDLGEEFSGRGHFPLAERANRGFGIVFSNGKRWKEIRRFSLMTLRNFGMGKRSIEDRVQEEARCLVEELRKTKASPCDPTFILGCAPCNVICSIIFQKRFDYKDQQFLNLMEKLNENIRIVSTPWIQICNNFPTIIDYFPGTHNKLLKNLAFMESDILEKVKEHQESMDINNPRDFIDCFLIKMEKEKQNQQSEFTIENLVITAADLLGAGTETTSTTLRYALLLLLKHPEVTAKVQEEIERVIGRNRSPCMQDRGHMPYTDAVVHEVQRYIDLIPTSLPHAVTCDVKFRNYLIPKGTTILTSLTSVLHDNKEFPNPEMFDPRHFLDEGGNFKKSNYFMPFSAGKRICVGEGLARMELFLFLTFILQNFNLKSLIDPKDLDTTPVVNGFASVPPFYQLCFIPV
# Assay: Cytochrome panel assay with activity outcomes
# Conditions: recombinant CYP, pro-luciferin dealkylation, luminescence, p450-cyp2c19; series mostly up to 57.1 µM
# % is scaled to controls: 0 for no effect and ±100 for the full control effect.
Structure (SMILES),AC50,"activity, negative = inhibition"
COc1ccc(-n2c(=O)c(-c3ccc(Cl)cc3)nc3cnc(N4CCOCC4)nc32)cc1,25.1 µM (active),–
Clc1ccccc1CSc1nnc(/C=C/c2ccccc2)o1,6.31 µM (active),–
COC(=O)N1CCC[C@@]2(CCN(C(=O)Nc3cccc(F)c3)C2)C1,inactive,–
Cc1ccc(C(=O)O/N=C\c2ccc(N3CCCCC3)c([N+](=O)[O-])c2)cc1,1.58 µM (active),–
O=C(NCCC1=CCCCC1)C1CCCN(c2nc3ccccc3o2)C1 (stereo not drawn),2.82 µM (active),–
CC(C)(C)NS(=O)(=O)c1ccc(NS(=O)(=O)c2ccc(F)cc2)cc1,inactive,–
CSc1nc2ccccc2cc1/C=C(\C#N)c1ccccc1,11.2 µM (active),–
Cc1ccc2nc(SCc3nc4c(cnn4-c4ccccc4)c(=O)[nH]3)[nH]c2c1,4.47 µM (active),–
COc1c(O[C@H]2O[C@@H](CO)[C@@H](O)[C@@H](O)[C@@H]2O)cc2c(c1OC)-c1ccc(SC)c(=O)cc1[C@H](NC(C)=O)CC2,inactive,–
Cn1cccc1C(=O)N1CCC[C@@]2(CCN(c3ccncc3)C2)C1,6.31 µM (active),–
O=C(Nc1ccccc1)/C(=C\c1ccncc1)NC(=O)c1ccccc1,0.126 µM (active),–
CC[C@H]1C(=O)OC[C@H]1Cc1cncn1C,inactive,–
CSc1nc(N)nc(SCC(=O)Nc2ccc(Cl)cc2)c1C#N,0.708 µM (active),–
CCOC(=O)c1cccc2c1-c1ccccc1/C2=N/O,7.94 µM (active),–
CN(C)c1ncc2nc(-c3cc(F)cc(F)c3)c(=O)n(Cc3ccc(F)cc3)c2n1,inactive,–
O=C(CN1C(=O)NC2(CCCC2)C1=O)NCCC1=CCCCC1,14.1 µM (active),–
Cn1c(=O)n(C)c2cc([N+](=O)[O-])c(N3CCN(C(=O)c4ccccc4Cl)CC3)cc21,17.8 µM (active),–
O=C(N/N=C/C=C/c1ccccc1)c1cc2c(ccc3ccccc32)o1,inactive,–
C=CC[C@@H]1C=C[C@H](O/N=C(\C)CCN2CCCc3nc(C)c(C)cc32)[C@H](CO)O1,–,29.1% [at 11.4 µM] (inactive)
CCC(C)N1C(=O)S/C(=C/c2ccc(Sc3nc4ccccc4[nH]3)o2)C1=O (stereo not drawn),1.12 µM (active),–
COc1ccccc1NC(=O)[C@H](COCc1ccccc1)NC(=O)OC(C)(C)C,3.55 µM (active),–
CN(C)c1ccc(-c2nccc(NCc3cccs3)n2)cc1,15.8 µM (active),–
N#Cc1cccc(-c2nc(NCc3cccnc3)c3ccccc3n2)c1,inactive,–
CCCCC(=O)Nc1ccc(C(=O)NNC(=O)CCc2ccccc2)cc1,inactive,–

Structure (SMILES),AC50,"activity, negative = inhibition"
Cc1ccc(S(=O)(=O)N(Cc2ccccc2)c2ccccc2C(=O)NCc2ccco2)cc1,3.55 µM (active),–
CCOC(=O)CC(NC(=O)c1ccc(C)cc1)c1ccc(C)cc1 (stereo not drawn),14.1 µM (active),–
Cc1ccccc1Cn1c(Cc2ccccc2)nc2ccccc21,2 µM (active),–
CC(C)(C)c1cc2cccnc2n1Cc1ccccc1,10 µM (active),–
Cc1ccc2nc(NC(=O)CSCC(=O)OCC(=O)c3ccc(Br)cc3)sc2c1,8.91 µM (active),–
Cn1cccc1C(=O)N1CCC[C@@]2(CCN(Cc3ccc(C#N)cc3)C2)C1,inactive,–
COc1ccc(NC(=O)N2CCCC3(CCN(C(=O)c4ccco4)CC3)C2)cc1,inactive,–
N=C(C[C@@H](O)COc1ccccc1-c1ccccc1)N1CCCCC1,31.6 µM (active),–
COc1ccc(OC)c(NC(=O)Cn2cccc2)c1,6.31 µM (active),–
COc1ccc(Oc2nccc(-c3ccc(F)cc3)c2C#N)cc1,inactive,–
CCn1c(SCC(=O)c2ccccc2)nnc1-c1cccs1,0.794 µM (active),–
c1ccc(CN(CC2=NCCN2)c2ccccc2)cc1,inactive,–
CC(=O)CSc1nnc(Cc2ccc([N+](=O)[O-])cc2)o1,7.08 µM (active),–
O=C(NCc1cccs1)C1CCN(S(=O)(=O)c2cccc3nsnc23)CC1,inactive,–
COc1cccc(N2CCN(C(=O)Nc3ccc4c(c3)NC(=O)CO4)CC2)c1,inactive,–
CC(=O)[C@@H](C)CCO[C@@]1(C)OCC[C@@H]1C,–,-8.65% [at 11.4 µM] (inactive)
CCCCCCCCN1C(=O)N(C)C(N(O)C(=O)NC)C1(C)C (stereo not drawn),7.08 µM (active),–
O=C(Cc1cccc2ccccc12)N/N=C/c1ccc(Sc2nc3ccccc3s2)o1,0.891 µM (active),–
O=C(O)[C@H](Cc1ccc(O)c([N+](=O)[O-])c1)N1C(=O)c2ccccc2C1=O,–,26.2% [at 11.4 µM] (inactive)
Cc1ccc(C(=O)Nc2ccc(Cc3ccncc3)cc2)cc1[N+](=O)[O-],1.12 µM (active),–
COC(=O)C1=C(C)OC(N)=C(C#N)C1c1cc(OC)ccc1OC (stereo not drawn),7.94 µM (active),–
C[C@@H]1CCC[C@H](C)N1NC(=O)c1ccc(Cl)c(S(N)(=O)=O)c1,inactive,–
COc1cccc(Nc2ncc(C(=O)O)c3ccccc23)c1,inactive,–
COc1ccc2[nH]cc(CCNc3ncncc3-c3c(C)noc3C)c2c1,3.16 µM (active),–

Structure (SMILES),AC50,"activity, negative = inhibition"
Cc1ccc(CN2C(=O)CCC2C(=O)NCc2cccnc2)cc1 (stereo not drawn),22.4 µM (active),–
O=C(CCn1c(=S)[nH]c2ccccc2c1=O)NCCCN1CCOCC1,inactive,–
Cc1ccccc1CSc1nccn1-c1ccccc1,0.631 µM (active),–
O=[N+]([O-])c1ccc(Cl)c(-c2ccc(/C=N/c3c(-c4ccco4)nc4ccccn34)o2)c1,inactive,–
Cc1ccccc1C1C(C#N)=C2N=C(N)c3c(sc4c3CCCCC4)N2C2=C1C(=O)CC(C)(C)C2 (stereo not drawn),6.31 µM (active),–
CC(C)(C)NC(=O)Cn1cnc([N+](=O)[O-])n1,inactive,–
ClC(=Nc1cccc2ccccc12)N(c1ccccc1)c1ccccc1,2.51 µM (active),–
COc1ccc(NC(=O)C2c3cc(OC)c(OC)cc3C(=O)N(C)C2c2cccnc2)cc1OC (stereo not drawn),inactive,–
CN(C)CCCn1cc(C2=C(c3c[nH]c4ccccc34)C(=O)NC2=O)c2ccccc21,inactive,–
Cn1c(=O)n(-c2ccc(Cl)cc2)c(=O)c2c3c(sc21)COC(C)(C)C3,20 µM (active),–
Cc1ccc(S(=O)(=O)Nc2nc(C)c(NC(=O)Nc3ccc(Cl)cc3Cl)s2)cc1,14.1 µM (active),–
CCn1cc(-c2nnnn2-c2ccc(Cl)cc2)c(=O)c2ccccc21,17.8 µM (active),–
CC(C)c1ccc(/C=C2\C=C(c3ccc4ccccc4c3)OC2=O)cc1,–,-31.6% [at 11.4 µM] (inactive)
COCCn1c(=O)c(-c2cccc(C#N)c2)nc2cnc(N(C)C)nc21,inactive,–
NC(=O)NC(=O)[C@H]1CCCC[C@@H]1C(=O)O,–,12.1% [at 11.4 µM] (inactive)
NNC(=O)CNC(c1ccccc1)c1cc(Br)ccc1NC(=O)c1ccccc1Br (stereo not drawn),7.08 µM (active),–
CCNc1ncc2nc(-c3cc(F)cc(F)c3)c(=O)n(C[C@H]3CCCO3)c2n1,inactive,–
COC(=O)c1ccc(C(NC(=O)c2ccccc2)[C@]2(C)C[C@H]2C2CCCCC2)cc1 (stereo partly drawn),2.51 µM (active),–
Cc1cc(C(=O)CSC(=S)SC(C)(C)C)ccc1Cl,1 µM (active),–
CCCC[C@@H]1C[C@H]1C(NC(=O)c1ccc(-c2ccccc2)cc1)c1ccc(-c2ccccc2)cc1 (stereo partly drawn),inactive,–
O=C(c1cnc(-c2ccccc2)s1)c1ccc(Cl)cc1Cl,2.24 µM (active),–
COc1cccc2c1C(=N)c1c(O)c3c(c(O)c1C2=O)C[C@](O)(C(C)=O)C[C@@H]3O[C@H]1C[C@H](N)[C@@H](O)[C@H](C)O1,–,-44.3% [at 11.4 µM] (inactive)
Cn1cccc1C(=O)N1CCC2(CC1)CCN(c1ncccn1)CC2,inactive,–
Cc1nc(SCC(=O)NCCc2ccccc2)c2oc3ccccc3c2n1,0.178 µM (active),–

Structure (SMILES),AC50,"activity, negative = inhibition"
O=C1N/C(=C\c2ccc(N3CCOCC3)c(F)c2)C(=O)N1Cc1ccccc1,14.1 µM (active),–
CCS(=O)(=O)c1ccc2oc(Nc3cc(C)cc(C)c3)nc2c1,11.2 µM (active),–
C=CCn1c(SCC)nc2sc3c(c2c1=O)CCc1ccccc1-3,8.91 µM (active),–
O=C(CCc1ccccc1)NNC(=O)C1CCCCC1,25.1 µM (active),–
NC(=O)C[C@H](N)C(N)=O,–,-4.71% [at 11.4 µM] (inactive)
O=C(NC(=S)Nc1cccc(Cl)c1N1CCCCC1)c1cccs1,2.51 µM (active),–
COCC(=O)N1CCC2(CCCN(C(=O)Nc3cccc(C#N)c3)C2)CC1,inactive,–
NC(N)=NC(=O)Cc1c(Cl)cccc1Cl,inactive and 251 nM (active),–
Oc1ccc2ccccc2c1Cc1c(O)ccc2ccccc12,0.316 µM (active),–
CCCCC/C=C\C[C@H](O)/C=C\c1cccc(C[C@H](O)CCCCO)n1,inactive,–
CCOc1ccc2c(c1)nc(SCC(=O)c1ccc(Br)s1)n2C,0.708 µM (active),–
CSC1=N/C(=C\c2ccc(Br)o2)C(=O)S1,10 µM (active),–
N#C/C(=C\c1ccc(O)c(O)c1)C(=O)NCCCc1ccccc1,10 µM (active),–
Cc1cccc(NC(=O)c2cccc(N3C(=O)C4C5CCC(C5)C4C3=O)c2)c1C (stereo not drawn),inactive,–
CN(Cc1ccco1)c1ncnc2ccc(-c3ccc4c(c3)OCO4)cc12,0.631 µM (active),–
O=C1C(=O)c2ccccc2C(O)=C1C1CCC(c2ccc(Cl)cc2)CC1 (stereo not drawn),inactive,–
CC=C(/C(=C/C)c1ccc(O)cc1)c1ccc(O)cc1,3.16 µM (active),–
COc1nc(Cl)nc(Cl)c1Cl (tested in a mixture with another compound),–,-12.4% [at 11.4 µM] (inactive)
O=C(O)c1nnsc1-c1csnn1,–,-19.5% [at 11.4 µM] (inactive)
Cn1cc(C(=O)c2cccc(Cl)c2Cl)cc1C(=O)O,inactive,–
CCSc1nnc(-c2ccc(Cl)cc2)c2ccccc12,6.31 µM (active),–
